Calls of active or inactive are those of the source. Entries that show only a call come without a potency. The call rests on the fitted dose curve; in most records, active means well fitted inhibition curve with a large enough effect in the repeat runs (not every such curve was filed as active); inconclusive means weak or mixed curves; inactive means flat fitted curve, though single readings scatter.

The target in the assay is Thyrotropin-releasing hormone receptor (Homo sapiens) (UniProt P34981). Put plainly: qHTS assay to identify small molecule antagonists of the thyrotropin-releasing hormone receptor (TRHR) signaling pathway (AID 1346877). Particulars: TRHR-HEK293, TRH-induced calcium fluorescence, antagonist mode; series mostly up to 51.3 µM; activity, negative = inhibition: at the top concentration. The source says: National Center for Advancing Translational Sciences [NCATS]
Thyrotropin-releasing hormone receptor (Homo sapiens), sequence (P34981 whole entry, looked up): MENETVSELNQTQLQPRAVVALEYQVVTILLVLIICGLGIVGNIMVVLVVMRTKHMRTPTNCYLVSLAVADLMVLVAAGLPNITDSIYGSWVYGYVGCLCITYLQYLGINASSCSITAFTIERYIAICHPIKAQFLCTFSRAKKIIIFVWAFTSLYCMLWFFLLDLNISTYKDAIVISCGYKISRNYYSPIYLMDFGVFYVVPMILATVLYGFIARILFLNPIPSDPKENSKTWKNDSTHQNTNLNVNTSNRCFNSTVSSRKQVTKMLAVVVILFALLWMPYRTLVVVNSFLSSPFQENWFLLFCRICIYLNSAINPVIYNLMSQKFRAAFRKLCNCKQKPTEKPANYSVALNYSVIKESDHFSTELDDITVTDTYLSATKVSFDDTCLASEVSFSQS
NIH Chemical Genomics Center [NCGC]
U.S. Environmental Protection Agency [EPA]
National Institutes of Environmental Health Sciences [NIEHS]
National Toxicology Program [NTP]
U.S. Food and Drug Administration [FDA]
Thyrotropin-releasing hormone (TRH) receptor (TRHR) is a G-protein-coupled receptor which binds the tripeptide thyrotropin releasing hormone. TRHR is found in the brain and, when bound by TRH, acts (through phospholipase C) to increase intracellular inositol trisphosphate. It plays a crucial role in the anterior pituitary where it controls the synthesis and secretion of thyroid stimulating hormone and prolactin. The TRHR-Hek293 assay is a cell-based assay, and it has the potential to screen G protein-coupled receptors. A compound/drug can either activate (agonist) or suppress (antagonist) GPCRs that can be monitored by levels of intracellular calcium. In this assay, the Tox21 10K compound library was screened to identify potential TRHR antagonists.
Tox21 Assay Protocol Summary:
The TRHR-Hek293 cells were dispensed at 1500cells/4uL/well in 1536-well black-clear bottom plates using a Multidrop dispenser. After the assay plates were incubated at a 37 C/5% CO2 incubator for 18 hours, 4 uL of Dye-Loading Solution was added to each well. The plates were incubated at 37 C for 2 hours. For agonist mode, 23 nL of compounds dissolved in DMSO, positive controls or DMSO only was transferred to the assay plate by a pin tool. The fluorescence intensity in the plates was measured using FDSS 7000EX kinetic plate reader for 3 min at 1 sec intervals. For antagonist mode, 23 nL of compounds dissolved in DMSO, positive controls or DMSO only was transferred to the assay plate by a pin tool. After 5 min incubation at room temperature, 1 uL of TRH was added on the top of the cell/compound mixtures to achieve a final agonist concentration of 1 nM. The fluorescence intensity in the plates was measured using FDSS 7000EX kinetic plate reader for 3 min at 1 sec intervals. Each test compound was measured at 15 concentrations and in triplicates.
(qHTS replaces the single test concentration by a dilution series.)
Regarding `CC(C)=CCO`, the Potency result is “inactive”.

Take `CC1=CC(C)(C)Nc2ccccc21`: the Potency result was “inactive”.

As for `C=CCCCCCCCCCC`, the Potency result was “inactive”. As to `C/C=C/C(=O)N(CC)c1ccccc1C`, the Potency result was “inactive”. Turning to `Oc1c(Cl)ccc(Cl)c1Cl`, the Potency result is “inactive”. Still for that read-out and setting: with `Cc1ccc(C(C)(C)C)cc1` the entry was “inactive”; with `Cc1ccc2c(c1)C(=O)OC2=O`, “inactive”. In the case of `CCCCCC1C(=O)CCC1CC(=O)OC` (stereo not given), the Potency entry was “inactive”. For `O=C(O)COCCN1CCN(C(c2ccccc2)c2ccc(Cl)cc2)CC1` (stereo not given), the Potency entry is “inactive”. Still for that read-out and setting: with `CCCCCCC(C)O` (stereo not given) the entry was “inactive”; with `C[C@]12CC[C@@H]3c4ccc(O)cc4CC[C@H]3[C@@H]1CC[C@H]2O`, “inactive”. For `O=[Se](O)O`, the Potency entry was “inactive”. Still for that read-out and setting: with `CC1(C)C(C=C(Cl)Cl)C1C(=O)OCc1cccc(Oc2ccccc2)c1` (stereo not given) the entry was “inactive”; with `O=C(O)c1ccc(O)cc1`, “inactive”.

As to `COc1ccc(C(=O)c2ccccc2O)c(O)c1`, the Potency entry was “inactive”. Same read-out and setting: with `IC(I)I` the entry was “inactive”. With `Cc1ccc(C(C)(C)C)c(O)c1`, the “activity, negative = inhibition” value was 4.22% (inactive). In the case of `O=C(O)CCCCCCCCCCCC(=O)O`, the Potency entry was “inactive”. Take `O=Cc1ccccc1C=O`: the Potency entry is “inactive”. Turning to `CC(=O)OC(C)C`, the Potency entry was “inactive”. Turning to `CC(C)[N+](C)(CCOC(=O)C1c2ccccc2Oc2ccccc21)C(C)C`, the Potency result was “inactive”. With `CCCCCC=O`, the Potency result was “inactive”.

For `c1ccc2c(c1)ccc1cc3c(ccc4ccccc43)cc12`, the Potency result was “inactive”. With `CC(=O)Oc1ccc(C(c2ccc(OC(C)=O)cc2)c2ccccn2)cc1`, the Potency result is “inactive”. `C=CC(C)(O)CCC=C(C)C` (stereo not given): the Potency result is “inactive”. For the molecule `CCCOCCO`, the Potency result is “inactive”.

Take `Clc1ccc(Sc2cc(Cl)c(Cl)cc2Cl)cc1`: the Potency entry is “inactive”. As for `C=CC(=O)OCCCC`, the Potency result is “inactive”. On the same count and under the same terms, with `O=C1CCc2ccccc2O1` the entry was “inactive”. On the same count and under the same terms, under `Cc1ccc(N)c([N+](=O)[O-])c1` stands “inactive”.

Turning to `O=C(CCCN1CCC(O)(c2ccc(Cl)cc2)CC1)c1ccc(F)cc1`, the Potency entry was “inactive”. As for `OCCNCCO`, the Potency entry is “inactive”.

For the molecule `CC(=O)Oc1c(C)c(C)c2c(c1C)CC[C@@](C)(CCC[C@H](C)CCC[C@H](C)CCCC(C)C)O2`, the Potency entry is “inactive”.

Consider `CC(=O)O[C@]1(C(C)=O)CC[C@H]2[C@@H]3C=C(Cl)C4=CC(=O)CC[C@]4(C)[C@H]3CC[C@@]21C`, for which the Potency entry was “inactive”. The same measure, in the same setting: under `CN(C)CCCN1c2ccccc2Sc2ccc(Cl)cc21` stands “inactive”; under `Nc1ccc(O)c(N)c1`, “inactive”. Turning to `CC(=O)Nc1ccc2c(c1)Cc1cc(NC(C)=O)ccc1-2`, the Potency result was “inactive”. The same measure, in the same setting: under `OC[C@H]1O[C@@H]2O[C@H]3[C@H](O)[C@@H](O)[C@@H](O[C@H]4[C@H](O)[C@@H](O)[C@@H](O[C@H]5[C@H](O)[C@@H](O)[C@@H](O[C@H]6[C@H](O)[C@@H](O)[C@@H](O[C@H]7[C@H](O)[C@@H](O)[C@@H](O[C@H]1[C@H](O)[C@H]2O)O[C@@H]7CO)O[C@@H]6CO)O[C@@H]5CO)O[C@@H]4CO)O[C@@H]3CO` stands “inactive”. For the molecule `C[C@]12CC[C@@H]3c4ccc(O)cc4CC[C@H]3[C@@H]1CC[C@@H]2O`, the Potency result was “inactive”. Consider `c1ccc2c(c1)ccc1ncccc12`, for which the Potency entry is “inactive”.

The record behind these values is PubChem BioAssay (Tox21).
